Where “and” joins values, the source holds several entries; their conditions need not be identical. Equal entries are not always repeated. Results filed as inconclusive are left out. For part of these data: Potency and affinity values are given separately. Calls of active or inactive are those of the source. Unless noted, how the calls were made is not given here.
What was measured:
[1] = antimalarial activity against Dd2 strain (AID 2302;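 active means growth inhibition above 50% at the single 2 µM test dose, taken to imply half-maximal potency below 2 µM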;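 further: 0% = DMSO untreated growth and 100% = chloroquine plus artemisinin killed control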); conditions: P. falciparum Dd2 in RBCs, LDH growth readout, 72 h; at 2 µM; stronger effect = higher value
[2] = HepG2 cytotoxicity, primary screen, cytotoxicity control for P. falciparum antimalarial project, cell-based, ATP luminescence (AID 2303;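 active means inhibition above 50%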;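 further: 0% = DMSO wells and 100% = digitonin-killed cells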); conditions: HepG2 viability, 24-48 h, at 10 µM, stronger effect = higher value
[3] = molecular target: L-lactate dehydrogenase (Plasmodium falciparum (isolate CDC / Honduras)) (UniProt Q27743); experiment: PfLDH activity inhibition – cell lysate, 3D7 strain, counter-screen for P. falciparum growth inhibition project (AID 2304);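 further: 0% = vehicle and 100% = reference inhibitor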; conditions: P. falciparum 3D7 crude extract, LDH APAD/NBT absorbance; at 2 µM; stronger effect = higher value
[4] = inhibition of 3D7 malaria parasite growth – strain 3D7 (AID 2306);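 further: 0% = DMSO wells and 100% = chloroquine plus artemisinin control wells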; conditions: P. falciparum 3D7 erythrocytic growth, LDH absorbance, 72 h; at 2 µM; stronger effect = higher value
[5] = molecular target: Calcium-dependent protein kinase 1 (Plasmodium falciparum (isolate 3D7)) (UniProt P62344); experiment: PfCDPK1 kinase inhibitors, biochemical, TCAMS library (AID 1159585; cut-off not given, nearly all actives have IC50 up to about 0.98 µM;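 further: inhibitors leave more ATP so luminescence rises with inhibition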); conditions: recombinant PfCDPK1, Kinase-Glo ATP depletion luminescence
[6] = molecular target: Plasmodium falciparum protein kinase 6 (PK6, PF3D7_1337100) (UniProt Q8IDW1); experiment: PfPK6 kinase inhibitors, biochemical, TCAMS library (AID 1159586); conditions: recombinant PfPK6, Kinase-Glo ATP depletion luminescence
[7] = molecular target: Protein kinase 7 (PK7), Plasmodium falciparum 3D7 (PF3D7_0213400) (UniProt Q7YTF7); experiment: inhibition of Plasmodium PK7 catalytic activity – biochemical, TCAMS antimalarial set, Kinase-Glo luminescence (AID 1159587); conditions: recombinant PfPK7, Kinase-Glo ATP depletion luminescence
[8] = molecular target: Calcium-dependent protein kinase 4 (Plasmodium falciparum (isolate 3D7)) (UniProt Q8IBS5); experiment: PfCDPK4 kinase inhibitors, biochemical, TCAMS library (AID 1159588; cut-off not given, nearly all actives have IC50 up to about 0.91 µM); conditions: recombinant PfCDPK4, Kinase-Glo ATP depletion luminescence
[9] = polyglutamine-triggered caspase-3 activation inhibitors, cell-based (AID 1583); conditions: polyglutamine-induced caspase-3 activation, cell assay; stronger effect = higher value;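 tested at 10 µM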
[10] = suppressors of polyQ aggregation in yeast, 75Q-TubU reporter (AID 1593); conditions: Yeast 75Q polyglutamine aggregation reporter
[11] = rescue of polyQ-huntingtin neuronal dysfunction in worms, whole organism, C. elegans mechanosensory neurons, N-terminal huntingtin (AID 1599); conditions: touch response, stronger effect = higher value
[12] = inhibitors of mitochondrial cytochrome c release, biochemical, purified mitochondria (AID 1603); conditions: stronger effect = lower value;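 further: mouse liver mitochondria challenged with calcium chloride; signal normalized to the plate average as 100%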
[13] = inhibitors of polyQ protein aggregation (AID 1604); conditions: polyglutamine-induced protein aggregation inhibition assay; stronger effect = higher value; tested at 2.5 µM
[14] = enhancers of glutamate uptake in motor neurons, MN-1 cell line (AID 1612); conditions: MN-1 motor neuron cells, stronger effect = higher value;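 further: tested at 1 µM final; 0% = mean of DMSO vehicle wells on each plate; positive means more glutamate uptake than control and negative means less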
[15] = reducers of polyQ inclusions in PC12 cells, cell-based, NGF-treated PC12, GFPQ80 (AID 1614); conditions: PC12 NGF-treated GFP-polyQ80 inclusion reduction;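 further: lower means fewer inclusions and 0 means no inclusions at all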
[16] = suppressors of polyglutamine aggregation in yeast, 75Q-TubH (AID 1616); conditions: S. cerevisiae 75Q-TubH polyglutamine aggregation suppression; stronger effect = higher value
[17] = modulation of C. elegans fzo-1 (AID 1259413);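 further: fzo-1 mutant C. elegans worms in liquid wells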; conditions: C. elegans fzo-1 modulator screen, mean read-out; stronger effect = higher value
[18] = differential killing of epithelial or mesenchymal cells, primary screen, imaging, PC-3E GFP, TEM4-18 mCherry, co-culture (AID 1345086;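 active means compounds killing one labelled cell type while sparing the other, by normalised counts and ratio limits, not self-fluorescent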;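 further: cells exposed to compound for 72 h before imaging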;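 on red/green cell ratio (normalised): normalised mesenchymal count divided by normalised epithelial count so high means epithelial killing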); conditions: imaging cell counts, at 1 µM
[19] = sensitizers of A549 cells to miR-34 induction, primary screen, imaging, A549 dox-inducible miR-34, nuclei and caspase counts (AID 1347080;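 active means compounds whose cell count with miR-34 switched on is under 0.7 times the count with it off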); conditions: A549 miR-34 inducible, Hoechst nuclei count, 48 h
[20] = survival rescue of mitochondrial mutant cells in low glucose, primary screen, MELAS cybrids, Rieske KO mouse fibroblasts, CellTiter-Glo (AID 1508586;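 active means mean z-score across replicates of 1.96 or higher in either the MELAS or the Rieske mutant cell line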;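 further: z relative to plate mean and SD of compound and empty wells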)
[21] = molecular target: NAD(+) hydrolase SARM1 (Homo sapiens) (UniProt Q6SZW1); experiment: SARM1 TIR NADase inhibitors, cell lysate, NAD-Glo luminescence (AID 1508614;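 active means compound whose remaining NAD level is above about 45 nM, limit read from the data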); conditions: SAM-TIR HEK293T lysate NADase, at 1 µM, stronger effect = higher value
[22] = molecular target: Mitogen-activated protein kinase 7 (Homo sapiens) (UniProt Q13164); experiment: ERK5 transactivation activators in reporter cells, primary screen, cell-based, HTS (AID 1508626;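 active means luciferase signal above three times the same-plate solvent-only control wells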;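 further: luciferase driven by Gal4-ERK5 fusion binding five Gal4 sites before minimal TATA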); conditions: HeLa Gal4-ERK5 transactivation, 18 h, at 5 µM, stronger effect = higher value
[23] = viability rescue of complex I mutant cybrids, primary screen, cell-based, galactose medium, ATP luminescence (AID 1645843;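 active means z-score of at least 1.8 in each of two replicates, scored against plate mean and spread of sample wells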;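 further: positive z means more ATP and so rescue of galactose-driven cybrid death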); conditions: complex I mutant cybrid cells, 72 h, stronger effect = higher value
[24] = liver-stage malaria parasite growth inhibition, primary screen, cell-based, HepG2, luciferase luminescence, HepG2 viability (AID 624349; in the data active means parasite load remaining mostly below about 12%, no sharp cut-off; inactive means mostly above about 10%;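 further: 100% = mean of DMSO negative control wells on the same plate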); conditions: P. berghei liver stage in HepG2, luciferase luminescence, concentration not given here; parasite load remaining: stronger effect = lower value; viability: measured here: HepG2 viability without parasites
[25] = test system: Aerobactin synthetase IucA (Klebsiella pneumoniae); experiment: IucA aerobactin synthetase inhibitors, biochemical, Tocris library, absorbance (AID 1345561); conditions: purified IucA enzyme assay, absorbance (OD) read-out; stronger effect = lower value;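 tested at 8 µM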;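 further: 100% = enzyme without compound and 0% = no enzyme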
[26] = growth inhibition of DIPG glioma cells, dose response, cell-based, SU-DIPG-XVII, MIPE5.0, CellTiter-Glo, qHTS (AID 1347060; cut-off not given, nearly all actives have AC50 up to about 26 µM;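 further: cells exposed to compound for 48 hours before viability readout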); conditions: SU-DIPG-XVII viability, CellTiter-Glo ATP luminescence
[27] = growth inhibition of DIPG glioma cells, dose response, cell-based, SU-DIPG-XIII, MIPE4.0, CellTiter-Glo, qHTS (AID 1347061; cut-off not given, nearly all actives have AC50 up to about 37 µM;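 further: cells exposed to compound for 48 hours before readout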); conditions: SU-DIPG-XIII viability, CellTiter-Glo ATP luminescence
[28] = growth inhibition of DIPG glioma cells, dose response, cell-based, JHH-DIPG-1, MIPE4.0, CellTiter-Glo, qHTS (AID 1347062; cut-off not given, nearly all actives have AC50 up to about 27 µM;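 further: cells exposed to compound for two days before readout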); conditions: JHH-DIPG-1 viability, CellTiter-Glo ATP luminescence
[29] = growth inhibition of DIPG glioma cells, dose response, cell-based, SU-DIPG-IV, MIPE4.0, CellTiter-Glo, qHTS (AID 1347063; cut-off not given, nearly all actives have AC50 up to about 30 µM;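 further: compound exposure lasted 48 hours before the viability readout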); conditions: SU-DIPG-IV viability, CellTiter-Glo ATP luminescence
[30] = growth inhibition of DIPG glioma cells, dose response, cell-based, SU-DIPG-XIII, MIPE5.0, CellTiter-Glo, qHTS (AID 1347064; cut-off not given, nearly all actives have AC50 up to about 23 µM;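 further: cells exposed to compound for 48 hours before the viability read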); conditions: SU-DIPG-XIII viability, CellTiter-Glo ATP luminescence
[31] = viability loss in pontine glioma line – cell-based, SU-DIPG-XXV, MIPE5.0, CellTiter-Glo, qHTS, dose response (AID 1347065; cut-off not given, nearly all actives have AC50 up to about 26 µM;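 further: cells exposed to compound for 48 hours before ATP readout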); conditions: CellTiter-Glo ATP luminescence
[32] = SU-DIPG-VI glioma cell viability, MIPE4.0 library, CellTiter-Glo luminescence, qHTS (AID 1347066; cut-off not given, nearly all actives have AC50 up to about 30 µM;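 further: cells exposed to compound for 48 hours before readout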); conditions: CellTiter-Glo ATP luminescence
[33] = JHH-DIPG-1 glioma cell viability, MIPE5.0 library, CellTiter-Glo luminescence, qHTS (AID 1347067; cut-off not given, nearly all actives have AC50 up to about 26 µM;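 further: cells exposed to compound for 48 hours before readout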); conditions: JHH-DIPG-1 glioma viability, CellTiter-Glo ATP luminescence
[34] = SU-DIPG-XXV glioma cell viability, MIPE5.0 library, qHTS (AID 1347068; cut-off not given, nearly all actives have IC50 up to about 30 µM;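 further: cells exposed to compound for 48 hours before viability readout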)
[35] = stronger effect = lower value, cell number ratio, induced over uninduced
[36] = measured here: relative caspase fold change +Dox/-Dox
[37] = measured here: total cells with miR-34 induction, stronger effect = lower value
[38] = measured here: total cells without miR-34 induction
[39] = MELAS cybrid survival, CellTiter-Glo 48 h, stronger effect = higher value
[40] = Rieske KO mouse fibroblast survival, CellTiter-Glo 72 h

Chain of L-lactate dehydrogenase (Plasmodium falciparum (isolate CDC / Honduras)) (Q27743 whole entry, looked up): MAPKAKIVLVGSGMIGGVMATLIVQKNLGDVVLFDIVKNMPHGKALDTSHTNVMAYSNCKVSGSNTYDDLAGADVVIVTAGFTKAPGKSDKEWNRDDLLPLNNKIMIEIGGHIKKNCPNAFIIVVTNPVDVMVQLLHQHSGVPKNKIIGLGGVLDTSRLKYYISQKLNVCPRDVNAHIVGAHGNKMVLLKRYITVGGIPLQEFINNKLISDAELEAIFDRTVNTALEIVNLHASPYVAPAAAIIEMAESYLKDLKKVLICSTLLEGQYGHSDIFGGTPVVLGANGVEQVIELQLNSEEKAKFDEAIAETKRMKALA
Chain of Calcium-dependent protein kinase 1 (Plasmodium falciparum (isolate 3D7)) (P62344 whole entry, looked up): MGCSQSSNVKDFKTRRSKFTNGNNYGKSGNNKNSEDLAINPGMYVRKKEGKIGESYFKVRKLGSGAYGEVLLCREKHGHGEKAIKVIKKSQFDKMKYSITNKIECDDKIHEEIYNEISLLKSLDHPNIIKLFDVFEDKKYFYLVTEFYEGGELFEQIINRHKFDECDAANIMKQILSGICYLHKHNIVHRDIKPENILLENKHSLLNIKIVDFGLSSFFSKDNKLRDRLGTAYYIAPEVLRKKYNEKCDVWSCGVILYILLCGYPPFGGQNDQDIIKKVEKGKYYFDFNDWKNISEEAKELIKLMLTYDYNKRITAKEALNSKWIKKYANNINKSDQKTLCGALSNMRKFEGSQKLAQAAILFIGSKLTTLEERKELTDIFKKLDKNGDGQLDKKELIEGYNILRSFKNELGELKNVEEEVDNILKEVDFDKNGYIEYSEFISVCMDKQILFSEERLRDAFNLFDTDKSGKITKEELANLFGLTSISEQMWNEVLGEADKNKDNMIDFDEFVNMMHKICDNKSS
Chain of Calcium-dependent protein kinase 4 (Plasmodium falciparum (isolate 3D7)) (Q8IBS5 whole entry, looked up): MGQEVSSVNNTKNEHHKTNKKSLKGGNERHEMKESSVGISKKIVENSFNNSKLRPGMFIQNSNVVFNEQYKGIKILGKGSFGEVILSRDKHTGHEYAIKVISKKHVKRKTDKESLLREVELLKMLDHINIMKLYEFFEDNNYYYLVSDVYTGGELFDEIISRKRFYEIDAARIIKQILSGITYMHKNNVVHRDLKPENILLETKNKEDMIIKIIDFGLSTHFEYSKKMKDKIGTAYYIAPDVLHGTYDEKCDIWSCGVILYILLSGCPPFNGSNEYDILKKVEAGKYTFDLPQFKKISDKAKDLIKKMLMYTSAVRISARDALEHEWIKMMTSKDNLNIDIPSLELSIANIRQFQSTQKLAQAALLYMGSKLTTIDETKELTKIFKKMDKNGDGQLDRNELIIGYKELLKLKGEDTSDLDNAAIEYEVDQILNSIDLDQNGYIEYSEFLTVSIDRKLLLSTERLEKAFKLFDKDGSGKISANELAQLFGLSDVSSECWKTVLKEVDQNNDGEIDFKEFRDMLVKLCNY
Chain of Protein kinase 7 (PK7), Plasmodium falciparum 3D7 (PF3D7_0213400) (Q7YTF7 1-343): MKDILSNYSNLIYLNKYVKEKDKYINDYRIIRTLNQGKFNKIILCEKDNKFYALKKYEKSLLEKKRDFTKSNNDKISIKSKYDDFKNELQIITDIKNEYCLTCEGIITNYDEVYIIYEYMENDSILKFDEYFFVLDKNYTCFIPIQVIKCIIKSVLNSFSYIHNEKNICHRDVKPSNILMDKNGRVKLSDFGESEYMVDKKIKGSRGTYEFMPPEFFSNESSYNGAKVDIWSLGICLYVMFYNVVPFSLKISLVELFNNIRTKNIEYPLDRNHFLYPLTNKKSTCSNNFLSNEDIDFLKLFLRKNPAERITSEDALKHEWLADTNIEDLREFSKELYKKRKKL
Chain of Plasmodium falciparum protein kinase 6 (PK6, PF3D7_1337100) (Q8IDW1 1-305): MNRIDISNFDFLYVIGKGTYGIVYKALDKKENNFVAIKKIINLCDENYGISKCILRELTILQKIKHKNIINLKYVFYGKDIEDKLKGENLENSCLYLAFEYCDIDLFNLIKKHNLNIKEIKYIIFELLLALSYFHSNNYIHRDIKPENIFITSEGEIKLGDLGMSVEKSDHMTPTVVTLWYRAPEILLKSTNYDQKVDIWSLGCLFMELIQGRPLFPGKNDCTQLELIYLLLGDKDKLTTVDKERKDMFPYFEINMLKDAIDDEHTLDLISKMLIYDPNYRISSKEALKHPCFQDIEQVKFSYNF
Chain of Mitogen-activated protein kinase 7 (Homo sapiens) (Q13164 whole entry, looked up, the tested form may be a part): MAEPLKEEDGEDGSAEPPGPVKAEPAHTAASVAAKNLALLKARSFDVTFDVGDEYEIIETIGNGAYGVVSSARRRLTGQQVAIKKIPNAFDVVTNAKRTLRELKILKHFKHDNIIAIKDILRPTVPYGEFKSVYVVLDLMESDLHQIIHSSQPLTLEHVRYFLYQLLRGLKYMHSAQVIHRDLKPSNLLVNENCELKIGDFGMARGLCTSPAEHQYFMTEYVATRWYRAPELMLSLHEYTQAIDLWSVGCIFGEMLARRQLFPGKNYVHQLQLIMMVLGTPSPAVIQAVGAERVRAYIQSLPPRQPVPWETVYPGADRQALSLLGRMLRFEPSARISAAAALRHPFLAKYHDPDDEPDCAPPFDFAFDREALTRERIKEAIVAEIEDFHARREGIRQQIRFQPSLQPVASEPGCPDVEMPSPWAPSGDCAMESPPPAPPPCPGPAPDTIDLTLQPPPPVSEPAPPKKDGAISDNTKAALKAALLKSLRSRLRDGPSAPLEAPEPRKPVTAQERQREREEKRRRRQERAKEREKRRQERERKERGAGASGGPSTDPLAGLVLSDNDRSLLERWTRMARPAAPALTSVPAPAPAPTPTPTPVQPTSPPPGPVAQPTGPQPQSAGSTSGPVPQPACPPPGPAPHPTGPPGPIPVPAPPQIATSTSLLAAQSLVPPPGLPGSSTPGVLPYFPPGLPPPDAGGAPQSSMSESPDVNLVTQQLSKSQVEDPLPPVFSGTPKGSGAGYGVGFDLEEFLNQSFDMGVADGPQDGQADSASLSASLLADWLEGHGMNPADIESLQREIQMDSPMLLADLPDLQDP
Chain of NAD(+) hydrolase SARM1 (Homo sapiens) (Q6SZW1 whole entry, looked up, the tested form may be a part): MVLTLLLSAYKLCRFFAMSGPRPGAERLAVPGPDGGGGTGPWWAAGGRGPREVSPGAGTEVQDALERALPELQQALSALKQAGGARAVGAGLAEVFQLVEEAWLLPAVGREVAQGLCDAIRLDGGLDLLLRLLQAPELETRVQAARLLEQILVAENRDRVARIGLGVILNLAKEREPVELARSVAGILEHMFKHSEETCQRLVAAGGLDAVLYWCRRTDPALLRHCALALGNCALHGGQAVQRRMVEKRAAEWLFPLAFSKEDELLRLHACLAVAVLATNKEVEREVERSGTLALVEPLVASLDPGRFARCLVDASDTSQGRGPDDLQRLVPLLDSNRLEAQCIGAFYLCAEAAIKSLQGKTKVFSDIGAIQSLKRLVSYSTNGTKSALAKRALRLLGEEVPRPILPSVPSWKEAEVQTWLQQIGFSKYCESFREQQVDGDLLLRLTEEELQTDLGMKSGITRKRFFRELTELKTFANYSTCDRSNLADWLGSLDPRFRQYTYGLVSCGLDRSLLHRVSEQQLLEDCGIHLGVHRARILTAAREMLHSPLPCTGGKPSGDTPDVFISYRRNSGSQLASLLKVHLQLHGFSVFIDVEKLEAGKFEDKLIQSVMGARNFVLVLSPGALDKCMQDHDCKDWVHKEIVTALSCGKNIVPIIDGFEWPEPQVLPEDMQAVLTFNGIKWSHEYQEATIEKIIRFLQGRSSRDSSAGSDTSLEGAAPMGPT

O=C(/C=C/c1ccc(Cl)c(Cl)c1)NCCCCCN1CCC(NC(=O)Nc2ccccc2Cl)CC1
inactive: growth inhibition [1] 23% | inhibition [3] 3% | outcome [5] | outcome [6] | outcome [7] | outcome [8]
active: inhibition [2] 56% | growth inhibition [4] 102%

C=C[C@H]1CN2CC[C@H]1C[C@@H]2[C@@H](O)c1ccnc2ccc(OC)cc12
-0.47: rescue above control [11]
1.22: normalised cell number ([18]; measured here: mesenchymal TEM4-18 mCherry cell survival)
1.07: normalised cell number ([18]; measured here: epithelial PC-3E GFP cell survival)
12.1%: glutamate uptake change [14]
2: inclusion score [15]
9710 and 7980 and 11400: cell count [19, 37]
inactive: inhibition [2] -11% | inhibition [3] -3% | outcome [5] | outcome [6] | outcome [7] | outcome [8] | red/green cell ratio (normalised) ([18]; actives lie on both sides, counts scaled to control wells, 1 = unselective) 1.14 | fold change [19, 35] 0.965 and 0.96 and 0.929 | z-score [20, 39] 0.598 | remaining NAD [21] 10 nM | luciferase signal [22] 84 AU | z-score [23] 0.055
10100 and 8310 and 12200: cell count [19, 38]
12.3%: inhibition [9]
1.24: aggregation suppression score [16]
1.3: score [10]
1.07 and 0.67 and 3.94: fold change [19, 36]
0.401: z-score [20, 40]
1.12: cytochrome c release ratio [12]
54.5%: inhibition of aggregation [13]
active: growth inhibition [1] 95% | growth inhibition [4] 98% | mean signal [17] 302

COc1ccc(-c2ccc(S(=O)(=O)Nc3cc4c(cc3OC(C)C)CCN(C)CC4)cc2)cc1
inactive: growth inhibition [1] 2% | inhibition [2] 16% | inhibition [3] -4% | outcome [5] | outcome [6] | outcome [7] | outcome [8]
active: growth inhibition [4] 98%

Cn1ccnc1S(=O)(=O)CCNCc1ccc(-c2ccc3ncnc(Nc4ccc(OCc5cccc(F)c5)c(Cl)c4)c3c2)o1
active: growth inhibition [1] 94% | growth inhibition [4] 101%
inactive: inhibition [2] -2% | inhibition [3] -3% | outcome [5] | outcome [6] | outcome [7] | outcome [8]

CN1CCN(c2cccc(-c3nnc(-c4cccc(OCC(=O)NCc5ccc(C(F)(F)F)cc5)c4)o3)c2)CC1
active: growth inhibition [1] 86% | growth inhibition [4] 98%
inactive: inhibition [2] 10% | inhibition [3] -4% | outcome [5] | outcome [6] | outcome [7] | outcome [8]

COc1ccc(Cl)cc1NC(=O)Nc1cc(C)nc2ccccc12
0.602: z-score [20, 40]
active: growth inhibition [1] 99% | growth inhibition [4] 101%
inactive: inhibition [2] 10% | inhibition [3] -3% | parasite load remaining [24] 55.8% | outcome [5] | outcome [6] | outcome [7] | outcome [8] | remaining activity [25] 102% | fold change [19, 35] 0.905 and 1.03 | z-score [20, 39] -0.407 | z-score [23] -0.645
6720 and 4040: cell count [19, 37]
7420 and 3920: cell count [19, 38]
153%: viability [24]
0.387 and 0.813: fold change [19, 36]

CNCCNCc1cccc(-c2ccc(-c3nc4ccc(C(F)(F)F)cc4[nH]3)cc2)c1
inactive: inhibition [2] 21% | inhibition [3] -5% | outcome [5] | outcome [6] | outcome [7] | outcome [8]
active: growth inhibition [1] 92% | growth inhibition [4] 100%

CCC1CN2CCc3c([nH]c4ccccc34)[C@@H]2C[C@@H]1CC1NCCc2cc(OC)c(OC)cc21 (some centres not stated)
inactive: inhibition [2] 33% and 26% | inhibition [3] 3% and 1% | outcome [5] | outcome [6] | outcome [7] | outcome [8]
active: growth inhibition [1] 67% and 83% | growth inhibition [4] 100%

CCc1ccc(OCc2ccccc2C(=O)Nc2ccc3nc(C)cc(N)c3c2)cc1
active: growth inhibition [1] 74% | inhibition [2] 98% | growth inhibition [4] 99% | AC50 [26] 9.34 µM | AC50 [27] 11.8 µM | AC50 [28] 3.32 µM | AC50 [29] 3.32 µM | AC50 [30] 7.42 µM | AC50 [31] 8.33 µM | AC50 [32] 8.33 µM | AC50 [33] 5.25 µM | IC50 [34] 9.34 µM
1390 and 202: cell count [19, 38]
inactive: inhibition [3] 0% | outcome [5] | outcome [6] | outcome [7] | outcome [8] | remaining activity [25] 108% | fold change [19, 35] 0.988 and 0.896 | z-score [20, 39] -0.512 | z-score [23] -0.7
0.826: z-score [20, 40]
1370 and 181: cell count [19, 37]
1.57 and 0.955: fold change [19, 36]

O=C(Nc1cc(C(F)(F)F)cc(C(F)(F)F)c1)c1cc(Cl)ccc1O
1500 and 1040: cell count [19, 38]
1480 and 1100: cell count [19, 37]
active: growth inhibition [1] 98% | inhibition [2] 84% | growth inhibition [4] 90% | AC50 [26] 1.32 µM | AC50 [27] 0.59 µM | AC50 [28] 1.87 µM | AC50 [29] 1.48 µM | AC50 [30] 1.86 µM | AC50 [31] 1.32 µM | AC50 [32] 0.209 µM | AC50 [33] 1.48 µM | IC50 [34] 2.63 µM
inactive: inhibition [3] 2% | parasite load remaining [24] 0.02% | outcome [5] | outcome [6] | outcome [7] | outcome [8] | remaining activity [25] 120% | fold change [19, 35] 0.989 and 1.06 | z-score [20, 39] 0.314 | z-score [23] -0.7
51.5%: viability [24]
-0.453: z-score [20, 40]
0.581 and 1.23: fold change [19, 36]

— PubChem BioAssay
